What follows are compounds tested against fMet-Leu-Phe receptor (Homo sapiens) (UniProt P21462) (assay: human FPR1 ligand displacement single-point test – cell-based, single concentration, selectivity assay for FPRL1 ligand SAR project, SAR follow-up (AID 763)). Settings: FPR1-expressing cells, fluorescent ligand binding inhibition, active compounds read high; at 5.4 µM unless noted; call rule not given here.
fMet-Leu-Phe receptor (Homo sapiens), sequence (P21462 whole entry, looked up): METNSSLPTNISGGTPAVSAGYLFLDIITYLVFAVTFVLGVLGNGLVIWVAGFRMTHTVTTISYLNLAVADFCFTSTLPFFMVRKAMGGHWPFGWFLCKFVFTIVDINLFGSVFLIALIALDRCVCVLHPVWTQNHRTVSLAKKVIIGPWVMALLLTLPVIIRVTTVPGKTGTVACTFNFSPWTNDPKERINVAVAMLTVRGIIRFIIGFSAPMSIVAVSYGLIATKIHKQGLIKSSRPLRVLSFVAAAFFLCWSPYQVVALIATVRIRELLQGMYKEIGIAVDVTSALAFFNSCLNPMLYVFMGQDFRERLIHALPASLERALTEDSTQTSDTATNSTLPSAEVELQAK

inhibition, inactive:
CCCC(=O)Nc1cccc(-c2cn3cccnc3n2)c1 -1.6% [at 7.9 µM], Fc1ccc(-c2cc(C(F)(F)F)nc(N3CCN(C(c4ccccc4)c4ccccc4)CC3)n2)cc1 1.3% [at 4.5 µM], COc1ccc(-c2cc(C#N)nc(N3CCN(c4ccccc4)CC3)n2)cc1 2.6% [at 6 µM], COc1ccc(-c2cn3cccnc3n2)cc1NC(=O)c1ccc(Cl)cc1 -0.5% [at 5.9 µM], FC(F)(F)c1cc(-c2ccccc2)nc(N2CCN(c3ccccc3)CC2)n1 2.9% [at 5.8 µM], CCOC(=O)N1CCN(c2nc(-c3ccccc3Cl)c3cc(Br)ccc3n2)CC1 1.8% [at 4.7 µM], CC1(C)CC(=O)c2cnc(N3CCN(Cc4ccc5c(c4)OCO5)CC3)nc2C1 11.3% [at 5.6 µM], CCOC(=O)N1CCN(c2nc(-c3cccc(Cl)c3)c3c(n2)-c2ccccc2OC3)CC1 3.2% [at 4.9 µM], CN1CCN(c2nc(-c3ccccc3)c3cc(Cl)ccc3n2)CC1 6.1% [at 6.6 µM], FC(F)(F)c1cc(-c2ccccc2)nc(N2CCN(Cc3ccccc3)CC2)n1 -9.1% [at 5.6 µM], COc1ccc(-c2cn3cccnc3n2)cc1NC(=O)Cc1cccc(C)c1 4.7% [at 6 µM], COc1ccc(-c2cn3cccnc3n2)cc1NC(=O)c1cccc(C)c1 -4.1% [at 6.2 µM], Cc1ccc(-c2cc(C(F)F)nc(N3CCN(c4ccccc4)CC3)n2)cc1 -2.2% [at 5.8 µM], COc1ccc(-c2cn3cccnc3n2)cc1NC(=O)c1cc(Br)ccc1Cl -4% [at 4.9 µM], Clc1cccc(-c2nc(N3CCN(c4ccccc4)CC3)nc3c2COc2ccccc2-3)c1 -0.5% [at 4.9 µM], COc1ccc(-c2cn3cccnc3n2)cc1NC(=O)c1ccccc1F 2.4% [at 6.1 µM], FC(F)(F)c1cc(-c2cccs2)nc(N2CCN(Cc3ccccc3)CC2)n1 0.4% [at 5.5 µM], CCOC(=O)N1CCN(c2nc(-c3ccc(OC)cc3)cc(C(F)(F)F)n2)CC1 -5.3%, COc1cccc(-c2cc(C(F)(F)F)nc(N3CCN(c4ccccc4)CC3)n2)c1 -7.4%, CCOC(=O)N1CCN(c2nc(-c3ccc(OC)c(OC)c3)cc(C(F)(F)F)n2)CC1 4.1% [at 5.1 µM], COc1ccc(-c2cn3cccnc3n2)cc1NC(=O)c1cccc(OC)c1OC -0.2% [at 5.5 µM], Cc1ccc(-c2cc(C(F)F)nc(N3CCN(Cc4ccccc4)CC3)n2)cc1 -7.2% [at 5.6 µM], COc1ccc(-c2cn3cccnc3n2)cc1NC(=O)c1ccccc1C(F)(F)F -3.2%, COc1ccc(CC(=O)Nc2cc(-c3cn4cccnc4n3)ccc2OC)cc1 -1.7% [at 5.7 µM], COc1ccc(-c2cn3cccnc3n2)cc1NC(=O)C(C)C -8.8% [at 7.2 µM], CC1CCc2nc(N3CCN(Cc4ccccc4)CC3)nc(C(F)(F)F)c2C1 (centres undefined) 4.7% [at 5.7 µM], COc1ccc(-c2cn3cccnc3n2)cc1NC(=O)c1cc(C)cc(C)c1 -0.5% [at 6 µM], O=C(O)CCC(=O)N1CCN(c2nc(-c3ccccc3)c3ccccc3n2)CC1 6.1% [at 5.7 µM], COc1ccc(-c2cn3cccnc3n2)cc1NC(=O)COc1ccccc1 5.8% [at 5.9 µM], COc1ccc(-c2cn3cccnc3n2)cc1NC(=O)c1cccc(Br)c1 0.1% [at 5.3 µM], COc1ccc(-c2cn3cccnc3n2)cc1NC(=O)c1ccco1 1.3% [at 6.7 µM], Cc1ccc(C(=O)N2CCN(c3nc(-c4ccccc4)c4cc(Br)ccc4n3)CC2)cc1 -4.3% [at 4.6 µM], COc1ccccc1-c1cc(C(F)(F)F)nc(N2CCN(C)CC2)n1 5% [at 6.3 µM], CCOC(=O)N1CCN(c2nc(-c3ccc(C)cc3)cc(C(F)F)n2)CC1 1.5% [at 5.9 µM]
